Drawing on PubChem BioAssay AID2314 (National Center for Advancing Translational Sciences (NCATS), 2010), this text covers max response for 70 molecules.

The campaign covered roughly 300,000 compounds. About 37,000 (12%) were called active. Cut-off read from the data, not from the text of the source: active = max response mostly above about 13% (no sharp cut-off); inactive = mostly below about 14%. Many of the other results were omitted from the sample, so actives are more common in it than they were.

This assay in a line: Cycloheximide Counterscreen for Small Molecule Inhibitors of Shiga Toxin. Note: read at 38.3 µM for the half of the compounds with a filed dose; 0% is about no effect. The note with it: cell reporter, cycloheximide protein synthesis inhibition counterscreen; active compounds read high. A general note: Counterscreens check selectivity or assay interference.
Consider `O=C(C1CC1)N1N=C(c2ccc(Br)cc2)CC1(O)C(F)(F)F` (stereo not given), for which the max response is -6.68% (inactive).

`Cn1cccc1/C=N/NC(=O)c1ccc(OC(F)(F)C(F)F)cc1`: the max response was 38.1% (active).

On to `O=C(COc1cc(Cl)c(Cl)cc1Cl)NC(=O)NC1CCCC1`, for which the max response was -3.88% (inactive).

In the case of `Cc1cc(O)c(C2(O)C(=O)Nc3ccccc32)cc1C` (stereo not given), the max response was -3.78% (inactive).

In the case of `COC(=O)c1ccc(NC(=O)c2ccccc2NS(=O)(=O)c2ccccc2)cc1`, the max response was 7.47% (inactive).

For `COc1ccc(S(=O)(=O)Nc2ccc(O)c(Sc3nc4ccccc4s3)c2)cc1`, the max response is 1.12% (inactive).

`C=C(C)CNC(=S)Nc1ccc(S(=O)(=O)Nc2cnc3ccccc3n2)cc1`: the max response is -1.53% (inactive).

`CCOc1ccc(NC(=O)CC2NCCNC2=O)cc1` (stereo not given): the max response is 0.991% (inactive).

As to `O=C(COC(=O)/C(=C/c1cccs1)c1cccs1)NCc1ccccc1Cl`, the max response is -3.92% (inactive).

As to `COc1ccccc1C(=O)N1CCN=C1SCc1cccnc1`, the max response is 0.58% (inactive).

In the case of `COc1cc(N2CCCC2)c(OC)cc1/C=C(/C#N)c1cccc(Br)c1`, the max response was -3.93% (inactive).

Take `CCC(=O)NC(=S)Nc1ccc(NC(=O)c2ccco2)c(Cl)c1`: the max response was 16.5% (inactive).

On to `CC(NC(=O)Nc1ccc2c(c1)OCO2)c1ccncc1` (stereo not given), for which the max response was 11.1% (inactive).

Turning to `COc1ccccc1-n1c(O)c(C=NC2CC2)c(=O)[nH]c1=O`, the max response is -4.22% (inactive).

For the molecule `CN(c1ccccc1)S(=O)(=O)c1cc(C(=O)Nc2nc3ccccc3[nH]2)ccc1Cl`, the max response is 16.5% (active).

For `CC1CCCCN1C(=O)Cn1c(=O)oc2cc(S(=O)(=O)N3CCCCC3)ccc21` (stereo not given), the max response was -1.34% (inactive).

For `CSc1nnc(NC(=O)c2nc(S(=O)(=O)Cc3ccc(C)cc3)ncc2Cl)s1`, the max response is 63.3% (active).

On to `COc1ccc(NC(=S)NCC2CCN(c3ccc(OC)cc3)C2)cc1` (stereo not given), for which the max response is 1.9% (inactive).

Regarding `COc1ccc(NC(C(=O)Nc2cccc(C(C)=O)c2)c2ccccc2)cc1` (stereo not given), the max response was 12.5% (active).

`CC(C)(C)C(=O)c1cnc(Nc2ccccc2)s1`: the max response is 44.2% (active).

Consider `O=C(c1ccc2ccccc2n1)N1CCN(c2ccccc2Cl)CC1`, for which the max response is 25.6% (active).

As for `Cc1cc(S(=O)(=O)NCc2ccccn2)c(Cl)cc1Cl`, the max response is -3.82% (inactive).

`Cc1ccc(NC(=O)NC(=O)N(C2CCCCC2)S(=O)(=O)c2ccccc2)cc1`: the max response is 40.9% (active).

As to `COc1ccc([N+](=O)[O-])cc1NC(=O)c1ccc(N(Cc2ccccc2C)S(C)(=O)=O)cc1`, the max response was -0.93% (inactive).

Consider `COc1cccc(/C=N\Nc2nncc(-c3ccccc3)n2)c1`, for which the max response is 6.58% (inactive).

In the case of `Cc1ccc(-c2noc(CC(c3ccccc3)c3ccccc3)n2)cc1`, the max response is 11% (inactive).

Consider `O=C(CN1CCCCCC1)Nc1ccc(Br)cc1Br`, for which the max response is 15.8% (inactive).

With `CCN(CCn1cccn1)Cc1nc(-c2ccc(C(=O)OC)cc2)no1`, the max response was -4.94% (inactive).

Take `CC(C)(C)OC(=O)N/N=C/c1ccc(C(=O)O)cc1`: the max response is 29.1% (active).

Turning to `CCOC(=O)N1CCN(C(=O)C(=O)Nc2sc3c(c2C#N)CC(C)(C)OC3)CC1`, the max response was -4.16% (inactive).

In the case of `C=CCNC(=O)c1ccc2c3n(nc2c1)-c1ccc(C)cc1CO3`, the max response was 34.5% (active).

`COc1ccc(Nc2ncnc3sc(-c4ccccc4)cc23)c(OC)c1`: the max response was 7.7% (inactive).

As for `CCOCc1nnc(NC(=O)CCC2CCCCC2)s1`, the max response is 9.52% (inactive).

For `Cc1cccc(-n2c(C)cc(/C=N\NC(=O)c3cccs3)c2C)c1`, the max response was 56.1% (active).

With `O=C(CP(=O)(c1ccccc1)c1ccccc1)N1CCOCC1`, the max response is -5.81% (inactive).

For `Cc1ccc(S(=O)(=O)N(CC(=O)N2CCc3ccccc3C2)c2cccc(Cl)c2)cc1`, the max response was -3.56% (inactive).

With `CCOc1ccc(S(=O)(=O)N2CCN=C2Cc2ccccc2)cc1C`, the max response was -7.25% (inactive).

For the molecule `O=C(NNC(=O)C1C2CCC(C2)C1C(=O)O)c1ccc(Cl)cc1` (stereo not given), the max response was 17.2% (active).

On to `COC(=O)c1c(NC(=O)c2cccs2)sc2c1CCCC2`, for which the max response was 9.75% (inactive).

Consider `C=CCN(CC=C)C(=O)Nc1ccc(OCC)cc1`, for which the max response was 12.5% (inactive).

On to `CCCOc1ccc(-c2c(C(=O)N/N=C/c3ccco3)nnn2-c2nonc2N)cc1`, for which the max response is -0.593% (inactive).

For the molecule `CC(C)C(OC(=O)c1cccs1)C(=O)NC1CCCCC1` (stereo not given), the max response is -1.99% (inactive).

In the case of `CCOc1ccc(/C=N/NC(=O)C(C)Sc2ccccn2)cc1OCC` (stereo not given), the max response is -2.71% (inactive).

Regarding `CCCOc1ccc(/C=N/NC(=O)C2CC2)c(OCCC)c1`, the max response was 1.32% (inactive).

As to `COc1ccccc1-n1c(=S)[nH]c2c(sc(=S)n2-c2ccc(C)cc2C)c1=O`, the max response is 5.32% (inactive).

`O=C(COC(=O)c1cccs1)Nc1ccccc1Cl`: the max response was -1.99% (inactive).

Regarding `COc1cccc(C(=O)Nc2cc3c(cc2Br)OCCCO3)c1`, the max response is 86.1% (active).

As for `Clc1ccc(-c2ncc3ccccn23)c(Cl)c1`, the max response was -0.544% (inactive).

In the case of `CCCCCc1ccc(-c2cn(Cc3ccc4ccccc4c3)nn2)cc1`, the max response was -2.64% (inactive).

As for `O=C(c1ccc(S(=O)(=O)N2CCCC2)cc1)N1CCN(c2ccccc2F)CC1`, the max response was -1.05% (inactive).

As to `CS(=O)(=O)c1sc(C(=O)NC(=S)Nc2ccc(OC(F)(F)F)cc2)c2c1C=CCC2`, the max response was 1.1% (inactive).

With `COc1ccc(C(=O)NC(C)CCc2ccccc2)c(OC)c1` (stereo not given), the max response is 25.4% (active).

`CC1CCCC(C)N1C(=O)CSc1nnnn1C1CCCC1` (stereo not given): the max response is 25.7% (active).

For `Cc1ccc(-n2nc3ccc(NC(=O)/C=C/c4ccco4)cc3n2)cc1C`, the max response is 30.3% (inactive).

As for `C/C(N)=C(/C#N)C(=O)COC(=O)C1=NN(c2ccccc2)C(=O)CC1`, the max response was -5.97% (inactive).

`COc1ccc(NS(=O)(=O)c2ccc(N3CCN(CCO)CC3)c([N+](=O)[O-])c2)cc1`: the max response was 1.31% (inactive).

`CN1CCN(S(=O)(=O)c2cccc(C(=O)O)c2)CC1`: the max response was -8.28% (inactive).

As to `Cc1cc(C)c2oc(C(=O)Nc3ccc(S(=O)(=O)Nc4nccc(C)n4)cc3)cc(=O)c2c1`, the max response is 5.57% (inactive).

Regarding `O=C(O)CCc1nc2cc(Cl)ccc2n(Cc2ccccc2)c1=O`, the max response was -1.53% (inactive).

Regarding `COc1ccc(Cn2c(-c3ccc(Cl)cc3)c[n+]3ccccc23)cc1`, the max response is 50.5% (active).

Regarding `O=C(/C=C/c1ccc(Cl)cc1)Nc1ccc(S(=O)(=O)Nc2ncccn2)cc1`, the max response is 5.75% (inactive).

Consider `CC(C)c1ccc(NC(=O)NC2CCCCC2)cc1`, for which the max response was 44.1% (active).

With `O=C(NCCc1cccc(F)c1)C1CCCN(c2nc3ccccc3s2)C1` (stereo not given), the max response is -3.33% (inactive).

Take `COc1ccc(OC)c(C(=O)c2ccc(C(=O)O)cc2)c1`: the max response is 5.22% (inactive).

As to `O=C(c1ccc(N2CCOCC2)c([N+](=O)[O-])c1)N1CCN(S(=O)(=O)c2cccs2)CC1`, the max response is -2% (inactive).

Consider `Cc1cc(OC(=O)c2ccccc2Cl)ccc1N1C(=O)CCC1=O`, for which the max response was 43.6% (active).

As to `COc1ccc(S(=O)(=O)N2CCN(C(=S)NCC3CCCO3)CC2)cc1OC` (stereo not given), the max response is -1.28% (inactive).

Take `Cc1c(CN2CCCC(C(=O)c3cccc(Cl)c3)C2)c(=O)n(-c2ccccc2)n1C` (stereo not given): the max response is -3.35% (inactive).

On to `COc1ccc(CN2CCN(C(=O)CCC(=O)Nc3nnc(C(C)C)s3)CC2)cc1F`, for which the max response was -9.15% (inactive).

Turning to `Cc1ccc(CC(=O)Nc2ccc(OC(F)F)c(Cl)c2)cc1C`, the max response is -1.56% (inactive).
